# Results reported in PubChem BioAssay (Tox21).
# Several values for one entry are separate records, joined by “and”; a condition that tells them apart may be missing. Identical values can stand only once. Results filed as inconclusive are left out. A call without a number means that no potency is given here. The source holds several records for some structures; these can differ, active in one and inactive in another. Activity calls are given as the source filed them. The call rests on the fitted dose curve; in most records, active means well fitted curve in the direction sought with a large enough effect in the repeat runs; inconclusive means weak or mixed curves; inactive means no such curve, though single readings can be large; an effect the other way counts as inactive or inconclusive.
# Columns and labels:
# [1] = A CellTox Green Cytotoxicity Assay to monitor cytotoxicity in HEK293 cells - 32 hour (AID 1224881); further: nearly all actives have a fitted effect of over 40% in size; further: potency means the concentration at half of the fitted maximal effect
# Summary of the method: (§1)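 Each value comes from one timepoint of a single continuous run in which HEK293 cells with CellTox Green were exposed to compound for up to 40 h at 37 C, dye fluorescence rising with cell death.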
# [2] = A CellTox Green Cytotoxicity Assay to monitor cytotoxicity in HepG2 cells - 0 hour (AID 1224882); further: nearly all actives have a fitted effect of over 35% in size
# Summary of the method: (§2)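 Continuous culture of HepG2 cells with a membrane-impermeant DNA dye; rising fluorescence marks dead cells. Compound exposure lasted up to 40 h at 37 C, with reads every 8 h from 0 h.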
# [3] = A CellTox Green Cytotoxicity Assay to monitor cytotoxicity in HepG2 cells - 32 hour (AID 1224883); further: nearly all actives have a fitted effect of over 50% in size; further: potency means the concentration at half of the fitted maximal effect
# Summary of the method: as §2
# [4] = A CellTox Green Cytotoxicity Assay to monitor cytotoxicity in HEK293 cells - 8 hour (AID 1224884); further: nearly all actives have a fitted effect of over 35% in size; further: potency means the concentration at half of the fitted maximal effect
# Summary of the method: as §1
# [5] = qHTS RealTime-Glo MT Cell Viability Assay in HepG2 cells - 16 hour (AID 1224885); further: nearly all actives have a fitted effect of over 50% in size; further: potency means the concentration at half of the fitted maximal effect
# Summary of the method: (§3)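 Real-time, nonlytic viability: 600 HepG2 cells/well mixed with NanoLuc enzyme plus prosubstrate; 5 h settle, compound (DMSO) added by pintool; luminescence monitored over 40 h at 37 C.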
# [6] = qHTS RealTime-Glo MT Cell Viability Assay in HEK293 cells - 24 hour (AID 1224886); further: nearly all actives have a fitted effect of over 50% in size; further: potency means the concentration at half of the fitted maximal effect; on activity change, negative = cytotoxicity: top concentration of the series differs between compounds
# Summary of the method: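 Cells + reagent dispensed (600 cells/well, HEK293) → 5 h at 37 C/5% CO2 → 23 nL compound in DMSO pinned → 40 h at 37 C → luminescence read at 0, 8, 16, 24, 32, 40 h.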
# [7] = qHTS RealTime-Glo MT Cell Viability Assay in HEK293 cells - 8 hour (AID 1224887); further: nearly all actives have a fitted effect of over 50% in size; further: potency means the concentration at half of the fitted maximal effect; on activity change, negative = cytotoxicity: top concentration of the series differs between compounds
# Summary of the method: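 qHTS format; HEK293 cells with NanoLuc/prosubstrate reagent, 37 C/5% CO2 for 5 h pre-dosing; compounds 23 nL in DMSO; luminescence at each time point reflects viable cells.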
# [8] = A CellTox Green Cytotoxicity Assay to monitor cytotoxicity in HEK293 cells - 16 hour (AID 1224888); further: nearly all actives have a fitted effect of over 35% in size; further: potency means the concentration at half of the fitted maximal effect
# Summary of the method: as §1
# [9] = qHTS RealTime-Glo MT Cell Viability Assay in HepG2 cells - 0 hour (AID 1224889); further: nearly all actives have a fitted effect of over 50% in size
# Summary of the method: as §3
# [10] = A CellTox Green Cytotoxicity Assay to monitor cytotoxicity in HepG2 cells - 8 hour (AID 1224890); further: nearly all actives have a fitted effect of over 45% in size; further: potency means the concentration at half of the fitted maximal effect
# Summary of the method: as §2
SMILES,Potency [1],Potency [2],Potency [3],Potency [4],Potency [5],Potency [6],Potency [7],Potency [8],Potency [9],Potency [10],cytotoxicity increase [1],cytotoxicity [2],cytotoxicity increase [3],cytotoxicity increase [4],"activity change, negative = cytotoxic [5]","activity change, negative = cytotoxicity [6]","activity change, negative = cytotoxicity [7]",activity change [8],"activity change, negative = cytotoxicity [9]",cytotoxicity increase [10]
Cc1occc(=O)c1OC(=O)C(C)C,inactive,inactive,inactive,inactive,inactive,inactive,inactive,inactive,inactive,inactive,,,,,,,,,,
COc1ccc(Cc2cnc(N)nc2N)cc1OC,inactive,inactive,inactive,inactive,inactive,inactive,inactive,inactive,inactive,inactive,,,,,,,,,,
NCCCCCC(=O)O,inactive,inactive,inactive,inactive,inactive,inactive,inactive,inactive,inactive,inactive,,,,,,,,,,
O=C(O)c1cn(-c2ccc(F)cc2)c2cc(N3CCNCC3)c(F)cc2c1=O,inactive,inactive,inactive,inactive,inactive,inactive,inactive,inactive,inactive,inactive,,,,,,,,,,
C=CS(=O)(=O)O,inactive,inactive,inactive,inactive,inactive,inactive,inactive,inactive,inactive,inactive,,,,,,,,,,
CCCN[C@H]1CCc2nc(N)sc2C1,inactive,inactive,inactive,inactive,inactive,inactive,inactive,inactive,inactive,inactive,,,,,,,,,,
CCCCCCCCCCCC[N+](C)(C)C,54.8 µM (active) and 17.4 µM (active) and 30.9 µM (active),inactive,43.5 µM (active) and 49 µM (active) and 43.6 µM (active),inactive,inactive,4.89 µM (active),inactive,inactive,inactive,inactive,,,,,,,,,,
CCN(CC)c1ccc2c(C)cc(=O)oc2c1,inactive,inactive,inactive,inactive,inactive,34.9 µM (active),inactive,inactive,inactive,inactive,,,,,,,,,,
CC(C)(C)c1ccccc1,inactive,inactive,inactive,inactive,inactive,inactive,inactive,inactive,inactive,inactive,,,,,,,,,,
CC(=O)CC(=O)Nc1ccc2[nH]c(=O)[nH]c2c1,inactive,inactive,inactive,inactive,inactive,inactive,inactive,inactive,inactive,inactive,,,,,,,,,,
O=C1Nc2ccccc2C1(c1ccc(O)cc1)c1ccc(O)cc1,inactive,inactive,inactive,inactive,inactive,inactive,inactive,inactive,inactive,inactive,,,,,,,,,,
c1cnc2cc3c(cc2n1)C1CNCC3C1,inactive,inactive,inactive,inactive,inactive,inactive,inactive,inactive,inactive,inactive,,,,,,,,,,
O=Cc1ccc(Cl)cc1,inactive,inactive,inactive,inactive,inactive,inactive,inactive,inactive,inactive,inactive,,,,,,,,,,
CC(N)=O,inactive,inactive,inactive,inactive,inactive,inactive,inactive,inactive,inactive,inactive,,,,,,,,,,
O=C1CC2(CCCC2)CC(=O)N1CCCCN1CCN(c2ncccn2)CC1,inactive,inactive,43.6 µM (active) and inactive,inactive,inactive,49 µM (active) and inactive,inactive,inactive,inactive,inactive,,,,,,,,,,
c1ccc2c(c1)-c1cccc3c1c-2cc1ccccc13,inactive,inactive,inactive,inactive,inactive,inactive,inactive,inactive,inactive,inactive,,,,,,,,,,
O=C(O)CP(=O)(O)O,inactive,inactive,inactive,inactive,inactive,inactive,inactive,inactive,inactive,inactive,,,,,,,,,,
NC(Cc1ccc(Cl)cc1)C(=O)O (stereo not given),,,,,,,,,,,-6.93% [at 0.29 µM] (inactive),-3.58% [at 0.29 µM] (inactive),-4.66% [at 0.29 µM] (inactive),5.18% [at 0.29 µM] (inactive),-3.04% [at 0.29 µM] (inactive),9.19% [at 0.29 µM] (inactive),10.3% [at 0.29 µM] (inactive),"-4.15% [at 0.29 µM, stronger effect = higher value] (inactive)",-2.96% [at 0.29 µM] (inactive),-8.44% [at 0.29 µM] (inactive)
O=C1NCC2(CCN(CCc3ccccc3)CC2)O1,inactive,inactive,inactive,inactive,inactive,inactive,inactive,inactive,inactive,inactive,,,,,,,,,,

SMILES,Potency [1],Potency [2],Potency [3],Potency [4],Potency [5],Potency [6],Potency [7],Potency [8],Potency [9],Potency [10],cytotoxicity increase [1],cytotoxicity [2],cytotoxicity increase [3],cytotoxicity increase [4],"activity change, negative = cytotoxic [5]","activity change, negative = cytotoxicity [6]","activity change, negative = cytotoxicity [7]",activity change [8],"activity change, negative = cytotoxicity [9]",cytotoxicity increase [10]
O,inactive,inactive,inactive,inactive,inactive,inactive,inactive,inactive,inactive,inactive,,,,,,,,,,
CC[C@@H](N)CO,inactive,inactive,inactive,inactive,inactive,inactive,inactive,inactive,inactive,inactive,,,,,,,,,,
CC(C(O)c1ccc(O)cc1)N1CCC(Cc2ccccc2)CC1 (stereo not given),inactive,inactive,inactive,inactive,inactive,inactive,inactive,inactive,inactive,inactive,,,,,,,,,,
O=C(Oc1ccccc1)c1ccccc1O,inactive,inactive,inactive,inactive,inactive,inactive,inactive,inactive,inactive,inactive,,,,,,,,,,
Oc1c(Cl)cc(Cl)c(Cl)c1Cc1c(O)c(Cl)cc(Cl)c1Cl,54.8 µM (active) and 49 µM (active) and inactive,inactive,inactive and 38.9 µM (active),inactive,inactive,3.88 µM (active),inactive,inactive,inactive,inactive,,,,,,,,,,
CCOC(=O)C(C)C(C)=O (stereo not given),inactive,inactive,inactive,inactive,inactive,inactive,inactive,inactive,inactive,inactive,,,,,,,,,,
CCC(CO)(CO)COCC(CC)(CO)CO,inactive,inactive,inactive,inactive,inactive,inactive,inactive,inactive,inactive,inactive,,,,,,,,,,
C1COC(NC(C2CC2)C2CC2)=N1,inactive,inactive,inactive,inactive,inactive,inactive,inactive,inactive,inactive,inactive,,,,,,,,,,
COc1ccc(COC(C)=O)cc1,inactive,inactive,inactive,inactive,inactive,inactive,inactive,inactive,inactive,inactive,,,,,,,,,,
CC(C)(C)NC(=O)[C@@H]1CN(Cc2cccnc2)CCN1C[C@@H](O)C[C@@H](Cc1ccccc1)C(=O)N[C@H]1c2ccccc2C[C@H]1O,inactive,inactive,inactive,inactive,inactive,inactive,inactive,inactive,inactive,inactive,,,,,,,,,,
OCCOCCN1CCN(C(c2ccccc2)c2ccc(Cl)cc2)CC1 (stereo not given),inactive,inactive,24.2 µM (active) and inactive,inactive,48.3 µM (active) and inactive,6.83 µM (active) and inactive,inactive,inactive,inactive,43.1 µM (active) and inactive,,,,,,,,,,
NNCCc1ccccc1,inactive,inactive,inactive,inactive,inactive,inactive,inactive,inactive,inactive,inactive,,,,,,,,,,
Nc1nc2ccccc2[nH]1,inactive,inactive,inactive,inactive,inactive,inactive,inactive,inactive,inactive,inactive,,,,,,,,,,
NC(N)=Nc1nc(CSCC/C(N)=N/S(N)(=O)=O)cs1,inactive,inactive,inactive,inactive,inactive,inactive,inactive,inactive,inactive,inactive,,,,,,,,,,
O=C(O)c1cc(Cl)cc(Cl)c1,inactive,inactive,inactive,inactive,inactive,inactive,inactive,inactive,inactive,inactive,,,,,,,,,,
O=C(Cl)c1cccc(C(=O)Cl)c1,inactive,inactive,inactive,inactive,inactive,inactive,inactive,inactive,inactive,inactive,,,,,,,,,,
NCCO,inactive,inactive,inactive,inactive,inactive,inactive,inactive,inactive,inactive,inactive,,,,,,,,,,
CCCCCCCCCCCCCC[P+](CCCC)(CCCC)CCCC,12.2 µM (active) and 17.4 µM (active),inactive,19.4 µM (active) and 15.5 µM (active),17.3 µM (active) and 21.9 µM (active),21.8 µM (active) and 15.5 µM (active),387 nM (active) and 616 nM (active),24.4 µM (active) and 19.5 µM (active),17.3 µM (active) and 19.5 µM (active),inactive,24.4 µM (active) and 19.5 µM (active),,,,,,,,,,
